In all, about 420,000 compounds went through this assay and about 50,000 (12%) were called active. Inconclusive results (about 26%) are left out. Calls come from the whole dose curve; as a rule, active = well fitted inhibition curve with a large enough effect; inconclusive = small, poorly fitted or top-dose-only effect; inactive = flat fitted curve, though single readings scatter. The entries come from a sample that favours actives as a whole. Entries that show only a call come without a potency.
test: qHTS for Inhibitors of human tyrosyl-DNA phosphodiesterase 1 (TDP1): qHTS in cells in presence of CPT; details: chicken DT40 Tdp1-/-;hTDP1 cells + 20 nM CPT, ATP luminescence, 48 h; series mostly up to 46.2 µM; note: nearly all actives have a fitted effect of over 55% in size
Summary of the method: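 Chicken DT40 Tdp1-/- cells complemented with human TDP1, 400 cells/well, exposed to compounds plus 20 nM camptothecin for at least 48 h at 37 C; viability read as ATP content by CellTiter-Glo luminescence.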
Potency is the fitted concentration of half-maximal effect.

Structure (SMILES) | Potency
Cc1ccc(Cl)cc1N1CCN(C(=O)C2CCC(CNS(=O)(=O)c3cccs3)CC2)CC1 (configuration not stated) | 20.6 µM (active)
CCOP(=O)(OCC)C(NC(=O)c1ccc(C)cc1)C(Cl)(Cl)Cl (configuration not stated) | inactive
CC(=O)c1c(O)n(C2CCCCCC2)c(=O)[nH]c1=O | 18.4 µM (active)
Cc1nn(Cc2ccccc2Cl)c(Cl)c1C(=O)OC(C(=O)NC(N)=O)C(C)C (configuration not stated) | inactive
CCOP(=O)(OCC)C(NC(=O)c1ccc(OC)cc1)C(Cl)(Cl)Cl (configuration not stated) | inactive
CCN(N=Nc1nonc1OC)c1nonc1OC | inactive
CCC1(C)CC(CCNCc2ccc(N(C)C)cc2)(c2ccc(F)cc2)CCO1 (configuration not stated) | 16.4 µM (active)
O=C1NCN(c2ccccc2)C12CCN(C(c1cccs1)c1nnnn1C1CCCCC1)CC2 (configuration not stated) | 16.4 µM (active)
CN(C)/C=C(\C=[N+](C)C)c1[nH]ncc1[N+](=O)[O-] | inactive
CCN1CCN(C(=O)Cc2coc3cc(C)cc(C)c23)CC1 | inactive
CCC(=NCCCO)c1c(O)n(-c2ccc(OC)cc2)c(=O)[nH]c1=O | inactive
COc1cccc(C(=O)N2C[C@H]3C[C@@H](C2)c2cccc(=O)n2C3)c1 | inactive
Cc1cccc(NC(=O)OC2CN3CCC2CC3)c1 (configuration not stated) | inactive
CCOP(=O)(OCC)C(NC(=O)NC)C(N)=O (configuration not stated) | inactive
O=C(COc1ccccc1Cl)Nc1ccc2nc(SCC(=O)N3CCCC3)sc2c1 | 20.6 µM (active)
CN1CCN(/N=C/c2c[nH]c3ccccc23)CC1 | inactive
COc1ccc(Br)cc1CNCCc1cccc(Cl)c1 | 18.4 µM (active)
Cc1ccc2c(c1)C1CN(C)CCC1N2C(=O)Cn1nnc(-c2ccccc2F)n1 (configuration not stated) | inactive
COc1ccc(-c2cc(NC=O)c3ncc(-c4cc(OC)c(OC)c(OC)c4)n3c2)c(OC)c1 | 0.58 µM (active)
CCCCCn1c(=O)c(C(=O)NCc2ccccn2)c(O)c2ccccc21 | 20.6 µM (active)
C=CCN(CC=C)C(=O)Nc1ccc(OCC)cc1 | inactive
C=CCN1C(=O)C2(C(C(=O)OCC)=C(N)Oc3c2c(=O)oc2ccccc32)c2ccccc21 (configuration not stated) | inactive
CN1CCN(C(=O)O[C@@H]2c3nccnc3C(=O)N2c2ccc(Cl)cn2)CC1 | inactive

Structure (SMILES) | Potency
Cc1cc(C)c2c(c1)NP(=S)(c1ccccc1)N2 (configuration not stated) | inactive
CCC(=O)CC(c1ccc([N+](=O)[O-])cc1)c1c(O)c2ccccc2oc1=O (configuration not stated) | inactive
c1ccc(C(CN2CCCCC2)c2ccccc2)cc1 | inactive
O=C1NC(=O)C(C/C=C/c2ccccc2)C(=O)N1 | inactive
CCOC(=O)c1c(N)n(CCN2CCOCC2)c2nc3ccccc3nc12 | inactive
C=Cn1ccnc1P(=S)(c1cc(N(CC)CC)ns1)c1nccn1C=C | inactive
CN(C)P(=S)(Nc1ccccc1)C(Cl)(Cl)Cl (configuration not stated) | inactive
O=c1[nH]c2ccccc2n1C1CCN(C(c2ccnc3ccccc23)c2nnnn2Cc2ccccc2)CC1 (configuration not stated) | 20.6 µM (active)
CC(=O)N1CN2CN(C(C)=O)CC(C(=O)c3ccc(Br)cc3)(C2)C1 | inactive
N#CC(C#N)=Cc1cc(O)c(O)c([N+](=O)[O-])c1 | inactive
CCOC(=O)C1(Cc2ccc(Cl)cc2)CCN(C(C)CCn2cccn2)CC1 (configuration not stated) | inactive
COc1cc2[nH]c(C)c(CCN3CCN(c4ccccc4)CC3)c2cc1OC | 7.94 µM (active)
Cc1ccccc1N1C(=O)NC(=O)/C(=C\c2cc(C)n(C)c2C)C1=O | inactive
COc1cc(C(=O)N2Cc3ccc(Br)cc3-n3nncc3C2)cc(OC)c1OC | inactive
O=c1c2ccccc2[nH]c(=S)n1-c1cccc(Cl)c1 | inactive
CCN1C[C@]2(COC)C(O)C[C@H](OC)[C@@]34C5C[C@]6(O)C(OC)C(O)[C@](OC(C)=O)(C5C6OC(=O)c5ccccc5)C(C(OC)C23)C14 (some centres not stated) | inactive
Cc1ccc(S(=O)(=O)N(C)c2ccc(C(=O)NCC3(N(C)C)CCCCC3)cc2)cc1 | inactive
O=C(c1cc(-c2ccncc2)nc2ccccc12)N1CCC2(CC1)OCCO2 | inactive
COC(=O)C1=C(c2ccc(Cl)c(C(F)(F)F)c2)C[C@@H]2CC[C@H]1N2C(=O)NC1CC1 | 14.6 µM (active)
CCc1ccc(N(CC)C(=O)CCn2cnc3onc(-c4ccc(F)cc4)c3c2=O)cc1 | 16.4 µM (active)
Cc1cccc(-n2c(C)nc3cc(C(=O)N4CCC5(CC4)OCCO5)ccc32)c1 | 20.6 µM (active)
CC(=O)OC1C2CCC3C1(CC(O)[C@@]1(O)[C@@H](CC(O)C1(C)C)[C@]3(C)O)C[C@@]2(C)O (some centres not stated) | inactive
Cc1cccc(-n2c(O)c(C=NC34CN5CN(CN(C5)C3)C4)c(=O)[nH]c2=O)c1 | inactive

Structure (SMILES) | Potency
COc1ccc(-n2c(-c3ccccc3)nc3ccccc3c2=O)cc1 | 18.4 µM (active)
CN(C)C1C(=O)C(C(N)=O)=C(O)[C@@]2(O)C(=O)C3=C(O)c4c(O)cccc4[C@@](C)(O)C3C[C@@H]12 (some centres not stated) | 21.1 µM (active)
CC(C)Oc1cccc(C(=O)C2CCCN(C3CCOCC3)C2)c1 (configuration not stated) | inactive
C#C[C@]1(OC(=O)CCCCCC)CC[C@H]2[C@@H]3CCC4=CC(=O)CC[C@@H]4[C@H]3CC[C@@]21C | inactive
COC(=O)C1=C(c2cc3ccccc3s2)C[C@@H]2CC[C@H]1N2C(=O)NC(C)C | 23.1 µM (active)
CC(Cc1ccccc1)NC=O (configuration not stated) | inactive
COC(=O)N1C(c2ccccc2)C1c1ccccc1 (configuration not stated) | inactive
CNC(=O)N(C)c1nnc(C(C)(C)C)s1 | inactive
Fc1ccc(C(OCCN2CCN(C/C=C\c3ccccc3)CC2)c2ccc(F)cc2)cc1 | 5.31 µM (active)
Oc1cc2c(cc1CN1CCN(c3ccccc3)CC1)OCO2 | inactive
CC[N+]1(C)CCCC(OC(=O)C(O)(c2ccccc2)c2ccccc2)C1 (configuration not stated) | inactive
CN1C2CC3CC1C(O3)C2O (configuration not stated) | inactive
O=C(O)C1CSC(c2cccnc2)N1 (configuration not stated) | inactive
O=C(NC(=S)N1C[C@H]2C[C@H](C1)c1cccc(=O)n1C2)c1ccc(F)cc1 | inactive
Cc1ccc(-n2c(O)c(C=NCC3CCCO3)c(=O)[nH]c2=O)c(C)c1 (configuration not stated) | inactive
COP(=O)(OC)C(NC(=O)c1ccc(C)cc1)C(Cl)(Cl)Cl (configuration not stated) | inactive
COc1ccc(CCn2c(O)c(C=NC3CC3)c(=O)[nH]c2=O)cc1OC | inactive
c1cc2c(cc1CCNC1CCCCCC1)OCO2 | inactive
COc1cccc(OC)c1C(=O)NC(=S)N1C[C@H]2C[C@H](C1)c1cccc(=O)n1C2 | inactive
CCN1c2nc3c(C)cccn3c(=O)c2CC2(C(=O)N(C)C(=O)N(C)C2=O)C1C (configuration not stated) | inactive
Cc1ncsc1CCCl | inactive
